OTUD3 inh: inhibitors of human OTUD3 deubiquitinase; OTU domain-containing protein 3 (Homo sapiens), Q5T2D3; 47,000 tested, 0.7% active; purified OTUD3, Ub-rhodamine fluorescence, 2 h; AID 1645858, 2021; inhibition, % at 25 µM
USP28 inh: inhibitors of human USP28 deubiquitinase | purified USP28, Ub-rhodamine cleavage fluorescence, 30 min | inhibition, % at 25 µM | 47,000 tested, 3% active
USP17 block: inhibitors of human USP17 deubiquitinase; Ubiquitin carboxyl-terminal hydrolase 17-like protein 5 (Homo sapiens), A8MUK1; purified USP17, Ub-rhodamine cleavage fluorescence, 3 h; inhibition, % at 50 µM; 47,000 tested, 6.5% active; AID 1645855, 2021
Target sequence (A8MUK1 whole entry, looked up): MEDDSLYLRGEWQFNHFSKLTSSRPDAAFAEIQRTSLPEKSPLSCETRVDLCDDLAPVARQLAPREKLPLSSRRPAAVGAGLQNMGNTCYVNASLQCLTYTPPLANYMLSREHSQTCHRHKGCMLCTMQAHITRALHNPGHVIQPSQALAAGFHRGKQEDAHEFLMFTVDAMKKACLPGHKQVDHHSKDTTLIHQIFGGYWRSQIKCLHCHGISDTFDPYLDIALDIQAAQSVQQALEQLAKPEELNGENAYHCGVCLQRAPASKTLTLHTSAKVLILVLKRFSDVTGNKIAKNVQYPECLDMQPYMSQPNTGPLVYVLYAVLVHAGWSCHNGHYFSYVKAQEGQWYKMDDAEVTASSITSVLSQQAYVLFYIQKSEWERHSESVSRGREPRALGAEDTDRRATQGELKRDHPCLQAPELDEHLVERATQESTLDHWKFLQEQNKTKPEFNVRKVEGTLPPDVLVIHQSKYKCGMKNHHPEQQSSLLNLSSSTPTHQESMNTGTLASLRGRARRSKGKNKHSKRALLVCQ
USP8 inh: inhibitors of human USP8 deubiquitinase. Ubiquitin carboxyl-terminal hydrolase 8 (Homo sapiens), P40818. purified USP8, Ub-rhodamine cleavage fluorescence, 30 min. inhibition, % at 20 µM. 47,000 tested, 4.2% active
USP30 block: inhibitors of human USP30 deubiquitinase; Ubiquitin carboxyl-terminal hydrolase 30 (Homo sapiens), Q70CQ3; inhibition, % at 25 µM; 47,000 tested, 5.3% active; AID 1645860, 2021; purified USP30, Ub-rhodamine cleavage fluorescence
Each line names hits and unclear results; the compound was inactive in the other large screens. Hits are enriched below; roughly 13% of the tested compounds scored in any of these assays. Rule as the data show it: active = inhibition above about 30%; inactive = the rest.

O=C1CCCN1CCCNc1nc(-c2ccncc2)nc2c1CCC2	none
CCC(NS(=O)(=O)c1ccc(S(=O)(=O)N2CCOCC2)cc1)C12CC3CC(CC(C3)C1)C2 (configuration not stated)	USP30 block 33.5
CCn1c(Cn2cccn2)nc2cc(NC(=O)CC(C)C)ccc21	none
Cc1cc(=O)[nH]c(SCC(=O)c2cc(C)n(CCC3=CCCCC3)c2C)c1C#N	USP17 block 47, USP8 inh 49
Cc1cc(-c2cnc(NCc3ccccc3F)nc2-c2ccco2)on1	none
O=C(NCc1nc(-c2ccc(N3CCCCCC3)cc2)no1)c1ccccc1	none
COc1ccc(CNc2nc3c(c(=O)n2C)CCN(C(=O)Nc2ccc(C)cc2)C3)cc1	none
CCOc1ccc2nc(NC(=O)C3CCN(S(=O)(=O)c4ccc5c(c4)CC(C)N5C(C)=O)CC3)sc2c1 (configuration not stated)	USP30 block 50
C[C@@H]1CCC2(C)CC[C@]3(C)C(=CCC4[C@@]5(C)CCC(O)C(C)(C)C5CC[C@]43C)C2[C@H]1C (some centres not stated)	none
Cc1ccc(-c2nnc(NC(=O)c3ccco3)o2)cc1C	USP28 inh 49
Cc1ccc(NC(=O)CNC(=O)c2cc3ccccc3o2)cc1	USP17 block 55
O=C1Nc2ccccc2C(=O)C1C(c1ccc(Cl)cc1)C1C(=O)Nc2ccccc2C1=O (configuration not stated)	USP28 inh 39.9, USP17 block 88.2, USP8 inh 34.5, USP30 block 41.1
COc1ccc(C)cc1NC(=O)c1cc2cccnc2n(C)c1=O	USP17 block 37 (no result: USP28 inh, USP30 block)
Cc1ccc(NS(=O)(=O)c2ccc(-c3c(C)noc3C)cc2)cc1	none
Cc1ccc(OCC(=O)Nc2cc(NC(=O)c3ccco3)ccc2C)cc1C	USP28 inh 45, USP17 block 60, USP30 block 66
CCCN1Cc2cccc(C(=O)NCc3ccc(OC)cc3)c2C1=O	none
Cc1cc2cc3c(cc2n2c(=O)n(CCN4CCCC4)nc12)OCO3	USP17 block 47.4, USP30 block 41.5
Cn1cc2c(n1)c(=O)n(Cc1ccc(F)cc1)c(=O)n2CC(=O)NCc1ccco1	none
COc1ccc(-c2cnc3ncnn3c2N)cc1	none
Cc1ccc(NC(=O)CSc2nnc(-c3cnccn3)n2Cc2ccco2)cc1	USP17 block 53 (no result: USP28 inh, USP30 block)
CC1(C)CCCC2=C1CC(C)(C)C(N(C(=O)/C=C/C(=O)O)c1ccccc1)C2 (configuration not stated)	OTUD3 inh 41, USP28 inh 49, USP17 block 77, USP8 inh 59, USP30 block 75
CC(=O)Nc1cccc(NC(=O)c2nc3ccccc3n(C)c2=O)c1	none
COc1ccc2c(CNCCc3ccc(Cl)cc3)c(C(=O)O)[nH]c2c1	none
O=C(Nc1ccccc1)c1c(O)c2cnn(-c3ccc(F)cc3)c2[nH]c1=O	none
COc1ccccc1C(=O)N(Cc1ccccc1F)C1CCS(=O)(=O)C1 (configuration not stated)	none
O=C(Nc1ccc(NC(=O)C(c2ccccc2)c2ccccc2)cc1)c1cccs1	none
CC(C)(NCc1ccc(F)c(F)c1)c1nc2c(c(C(N)=O)n1)OCO2	none
COc1ccc(CCNC(=O)CCCCn2c(=O)c3ccccc3n(Cc3cccc(Cl)c3)c2=O)cc1OC	USP17 block 34, USP30 block 53
Cc1ccccc1NC(=O)c1cc2c(CO)cnc(C)c2oc1=Nc1cccc(F)c1	none
Cn1ccc2c(cc(C(=O)NCc3ccccc3F)n2C)c1=O	none
O=C(Nc1nnc(CCc2ccccc2)s1)C(=O)c1c[nH]c2ccccc12	USP30 block 35
CC(=O)c1ccc(OCc2csc(-c3ccc(F)cc3)n2)cc1	USP28 inh 30, USP17 block 43, USP30 block 37
CSc1nc(C)c2c(n1)N(c1ccc(C(C)C)cc1)CC2	USP17 block 41
COc1ccc(OC)c(-c2cn3ccn(-c4ccc5c(c4)CCC5)c(=O)c3n2)c1	USP30 block 51 (no result: USP17 block)
CCOc1ccc(-c2ccc3nnc(SCC(=O)Nc4ccc(F)cc4)n3n2)cc1	USP8 inh 78, USP30 block 33 (no result: USP17 block)

Assay outcomes deposited in PubChem BioAssay by Buhrlage Lab, Dana-Farber Cancer Institute and Novartis Institutes for BioMedical Research (Cambridge, Mass).
